Screens deposited in PubChem by National Center for Advancing Translational Sciences (NCATS).
This is a sample that favours compounds with a hit; in the whole collection about 2.9% have one here.
EPAC2 antag: validation of human EPAC2 antagonists; EPAC2 Rap1B BODIPY-GDP exchange, fluorescence; Potency, µM (top dose mostly 112 µM), actives largely listed as inhibitors; 1.7% of 16,000 active; further: nearly all actives have a fitted effect of over 40% in size
Target sequence (Q8WZA2 whole entry, looked up): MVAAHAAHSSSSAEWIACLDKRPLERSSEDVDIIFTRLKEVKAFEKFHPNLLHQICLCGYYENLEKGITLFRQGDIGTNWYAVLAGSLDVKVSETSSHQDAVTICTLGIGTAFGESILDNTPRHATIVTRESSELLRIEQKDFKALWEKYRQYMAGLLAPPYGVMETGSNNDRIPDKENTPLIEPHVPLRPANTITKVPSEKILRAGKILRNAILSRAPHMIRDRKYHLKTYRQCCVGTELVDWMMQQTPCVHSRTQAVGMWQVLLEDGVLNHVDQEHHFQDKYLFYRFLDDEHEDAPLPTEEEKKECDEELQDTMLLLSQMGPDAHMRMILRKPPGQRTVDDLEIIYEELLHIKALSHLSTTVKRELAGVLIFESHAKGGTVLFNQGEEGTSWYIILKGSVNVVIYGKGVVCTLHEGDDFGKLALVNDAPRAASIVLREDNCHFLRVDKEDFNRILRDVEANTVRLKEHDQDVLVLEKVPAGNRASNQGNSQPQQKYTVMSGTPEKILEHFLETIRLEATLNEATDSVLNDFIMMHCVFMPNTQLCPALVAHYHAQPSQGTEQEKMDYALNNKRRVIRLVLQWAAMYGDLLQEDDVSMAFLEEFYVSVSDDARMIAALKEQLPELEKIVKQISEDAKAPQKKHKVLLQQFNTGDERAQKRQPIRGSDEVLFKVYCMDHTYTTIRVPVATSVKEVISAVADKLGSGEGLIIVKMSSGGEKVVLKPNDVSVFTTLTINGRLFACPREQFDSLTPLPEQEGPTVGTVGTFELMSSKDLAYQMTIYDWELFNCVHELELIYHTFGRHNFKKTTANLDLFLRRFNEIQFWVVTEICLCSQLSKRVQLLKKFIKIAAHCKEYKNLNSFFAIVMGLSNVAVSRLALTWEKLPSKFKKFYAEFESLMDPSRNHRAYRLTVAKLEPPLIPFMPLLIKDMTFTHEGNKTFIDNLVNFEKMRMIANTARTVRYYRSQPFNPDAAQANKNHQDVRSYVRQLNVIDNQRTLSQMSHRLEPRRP
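Fluorescent exchange read-out: 100 nM EPAC2 with 250 nM RAP1B–BODIPY-GDP and 50 uM GDP; BODIPY-GDP release lowers fluorescence. Read at 480/540 nm every 5 min for 30 min at room temperature; normalized to 6.5 mM cAMP.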
EPAC1 agonist: human EPAC1 agonism, validation | O95398 | EPAC1 Rap1b BODIPY-GDP exchange, fluorescence | Potency, µM, usual class: activators | 1% of 16,000 active; further: nearly all actives have a fitted effect of over 70% in size
Of the large screens only hits and unclear results are named; the others gave an inactive call; ! = not confirmed by another sample. The call rests on the fitted dose curve; in most records, active means well fitted curve in the direction sought with a large enough effect; inconclusive means small, poorly fitted or top-dose-only effect, or another doubt; inactive means no such curve, though single readings can be large; an effect the other way counts as inactive or inconclusive.

CN(C)c1ccc(/C=C/c2ccnc3ccc4ccccc4c23)cc1	EPAC2 antag inconclusive
CO[C@H]1[C@H](NC(=O)c2cccs2)c2ccccc2C12CCN(Cc1cccn1-c1ccccn1)CC2	none
O=C(NOCC1CC1)c1ccc(F)c(F)c1Nc1ccc(I)cc1Cl	EPAC1 agonist inconclusive
CC(C)c1c(C(=O)NCC(C)(C)N2CCOCC2)cnn1-c1nccc(-c2cccs2)n1	none
C[C@]12CC[C@@H]3c4ccc(O)cc4CC[C@H]3[C@@H]1CC[C@@H]2OC(=O)CCC1CCCC1	EPAC1 agonist inconclusive
COc1cc(-c2coc3cc(O[C@H]4OC(CO)C(O)C(O)C4O)c(OC)c(O)c3c2=O)cc(O)c1OC (some centres undefined)	none
CC(C)c1ccc(CN2CCC3(CCC(CNC(=O)c4ccn(C)n4)O3)CC2)cc1 (centres undefined)	none
Cc1ccc(C(=O)Nc2ccc(S(=O)(=O)O)c3cc(S(=O)(=O)O)cc(S(=O)(=O)O)c23)cc1NC(=O)c1cccc(NC(=O)Nc2cccc(C(=O)Nc3cc(C(=O)Nc4ccc(S(=O)(=O)O)c5cc(S(=O)(=O)O)cc(S(=O)(=O)O)c45)ccc3C)c2)c1	EPAC1 agonist 89µM!
COc1cccc(CN2CCCC(c3nc(-c4ccncc4)ncc3-c3ccccc3)C2)c1O (centres undefined)	none
CN(C)c1ncc2nc(-c3cccs3)c(=O)n(C3CC3)c2n1	EPAC1 agonist 100µM
COc1cccc(Cn2c(=O)c(-c3cn(C)c4ccccc34)nc3cnc(N4CCOCC4)nc32)c1	none
C#CCN1C(C)=C(C(=O)OC)C(c2cccc([N+](=O)[O-])c2)C(C(=O)OCC)=C1C (centres undefined)	EPAC2 antag 44.7µM
COCCn1c(=O)c(-c2cccs2)nc2cnc(OC)nc21	none
COc1cc(-c2c(-c3ccc4c(c3)OCO4)noc2-c2ccsc2)ccc1F	EPAC2 antag inconclusive
C#C[C@]1(OC(C)=O)CC[C@H]2[C@@H]3CCC4=C[C@@H](OC(C)=O)CC[C@@H]4[C@H]3CC[C@@]21C	EPAC2 antag inconclusive, EPAC1 agonist 45µM!
O=C(NCC1Cc2cccc(-c3cnccn3)c2O1)c1ccc2c(c1)OCCO2 (centres undefined)	none
CN(Cc1ccco1)c1ncncc1-c1ccccc1Cl	EPAC1 agonist inconclusive
O=c1c(-c2ccc(F)c(F)c2)nc2cncnc2n1Cc1ccccc1Cl	EPAC2 antag inconclusive, EPAC1 agonist 100µM
CCCCCCCCCCCCCCCC[n+]1ccc(/C=C/c2c(C)[nH]c3ccccc23)cc1	EPAC2 antag inconclusive
COc1cc2c(cc1OC)-c1cc(=Nc3c(C)cc(C)cc3C)n(C)c(=O)n1CC2	EPAC2 antag 14µM!, EPAC1 agonist inconclusive
O=C(O)[C@@H]1C[C@H](CP(=O)(O)O)CCN1	none
COc1ccc(C(=O)/C(Br)=C\C(=O)O)cc1	none
C[C@H]1C=C2C=C[C@H](C)[C@H](CC[C@@H]3C[C@@H](O)CC(=O)O3)[C@H]2[C@@H](OC(=O)[C@@H](C)CCO)C1	EPAC2 antag 56.2µM
CCCCCCCCCC[n+]1ccc(/C=C/c2c[nH]c3ccccc23)cc1	EPAC1 agonist 100µM
Cc1nn(-c2ccc(F)cc2)c(C)c1CNC(=O)c1ccc(-n2cc(NC(=O)c3ccoc3)cn2)cc1	none
CS(=O)(=O)c1ccc(-c2cccc3c2OC(CNC(=O)c2ccnc(Cl)c2)C3)cc1 (centres undefined)	EPAC2 antag inconclusive
CCOc1ccc2nc3cc(N)ccc3c(N)c2c1	EPAC2 antag inconclusive
CO/N=C(\C(=O)N[C@@H]1C(=O)N2C(C(=O)O)=C(CSC(=O)c3ccco3)CS[C@H]12)c1csc(N)n1	none
COc1ccccc1-c1cc(N(C)Cc2ccco2)ncn1	EPAC2 antag inconclusive
Cc1cc(N(C)C)c(C)cc1/C=C/c1ccnc2ccccc12	EPAC1 agonist 112µM
CCN(CC)CCCC(C)Nc1c2ccc(Cl)cc2nc2ccc(OC)cc12 (centres undefined)	EPAC1 agonist 112µM!
CCc1nc(CN2CCOc3ccc(C(O)C4CCCCC4)cc3C2)c(C)[nH]1 (centres undefined)	none
O=c1c(-c2cc(F)cc(F)c2)nc2cnc(N3CCNCC3)nc2n1Cc1ccc(F)cc1	EPAC2 antag 50µM, EPAC1 agonist inconclusive
COc1ccc(SC[C@H](Cc2ccccc2)N2CC[C@@H](C)CCC2=O)cc1	EPAC2 antag 40µM
Cc1c(N)nc(C(CC(N)=O)NCC(N)C(N)=O)nc1C(=O)NC(C(=O)NC(C)C(O)C(C)C(=O)NC(C(=O)NCCc1nc(-c2nc(C(=O)NCCCN[C@@H](C)c3ccccc3)cs2)cs1)C(C)O)C(O[C@@H]1O[C@@H](CO)[C@@H](O)[C@H](O)[C@@H]1O[C@H]1O[C@H](CO)[C@@H](O)[C@H](OC(N)=O)[C@@H]1O)c1cnc[nH]1 (some centres undefined)	none
O=S(=O)(O)c1cc(I)c(O)c2ncccc12	none
Brc1c(Br)c(Br)c2[nH]cnc2c1Br	none
CN(C)c1ccc(-c2nc(N(C)Cc3ccco3)c3ccccc3n2)cc1	EPAC1 agonist inconclusive
CN(C)c1ncnc2ccc(-c3ccoc3)cc12	none
Cc1noc(C)c1-c1nc(N(C)Cc2ccco2)c2ccccc2n1	EPAC2 antag 20µM, EPAC1 agonist inconclusive
Cc1cccc(C(=O)NCc2nc(-c3cccc(NC(=O)c4ccoc4C)c3)oc2C)n1	none
CCCCCCCCCCCCCCCC[n+]1ccc(/C=C/c2c[nH]c3ccccc23)cc1	EPAC1 agonist inconclusive
Cc1cccc(C)c1N(CCCc1cccnc1)C(=O)C(C)N (centres undefined)	none
S=C(S)O[C@@H]1C[C@@H]2C[C@H]1[C@@H]1CCC[C@H]21	EPAC2 antag 50.1µM
COC(=O)C1=C(C)NC(C)=C(C(=O)OCC(C)C)C1c1ccccc1[N+](=O)[O-] (centres undefined)	EPAC2 antag inconclusive
COc1ccccc1-c1ccc2ncnc(N(C)Cc3ccco3)c2c1	EPAC2 antag 50µM, EPAC1 agonist inconclusive
CNc1nc(-c2ccc3c(c2)OCO3)nc2ccccc12	none
CCC1CN(Cc2cn[nH]c2-c2ccc(F)cc2)Cc2cc(OC)ccc2O1 (centres undefined)	EPAC2 antag inconclusive
c1cncc(OC2CCN(Cc3ccc4c(c3)CN(Cc3ccc5c(c3)OCCO5)CCO4)CC2)c1	none
CC(C(=O)O)c1cccc(Oc2ccccc2)c1 (centres undefined)	none
CN(C)c1ncc2nc(-c3ccc(F)cc3)c(=O)n(-c3ccccc3)c2n1	EPAC1 agonist 100µM
CN(C)c1ncc2nc(-c3ccc(F)cc3)c(=O)n(CCc3ccccc3)c2n1	none
CO[C@@H]1[C@@H](O[C@@H]2O[C@H](C)[C@@H](O[C@H]3C[C@@](C)(O)[C@@H](OC(=O)CC(C)C)[C@H](C)O3)[C@H](N(C)C)[C@H]2O)[C@@H](CC=O)C[C@@H](C)[C@@H](O)/C=C/C=C/C[C@@H](C)OC(=O)C[C@H]1O	none
C[C@]12CC[C@@H]3c4ccc(O)cc4CC[C@H]3[C@@H]1CC[C@@H]2OP(=O)(O)O	none
CC1(C)[C@@H](O)CC[C@]2(C)C3C(=O)C=C4C5C[C@@](C)(C(=O)O)CC[C@]5(C)CC[C@@]4(C)[C@]3(C)CC[C@@H]12 (some centres undefined)	EPAC2 antag 4µM
COc1cccc(Cn2c(=O)c(-c3cn(C)c4ccccc34)nc3cnc(N4CCNCC4)nc32)c1	EPAC2 antag 79µM, EPAC1 agonist inconclusive
COc1cc(C=C2CCC/C(=C\c3ccc(O)c(OC)c3)C2=O)ccc1O	EPAC1 agonist inconclusive
O=C(NCc1nnc2n1CCN(Cc1cccc(Cl)c1)CC2)c1cccc(F)c1	none
C=C1C(=C/C=C2\CCC[C@]3(C)[C@@H]([C@H](C)/C=C/[C@@H](O)C4CC4)CC[C@@H]23)C[C@@H](O)C[C@@H]1O	none
c1ccc(-c2onc(-c3ccco3)c2-c2ccc3[nH]ccc3c2)cc1	EPAC2 antag inconclusive, EPAC1 agonist 112µM
Cc1[nH]c2ccccc2c1/C=C/c1ccnc2ccccc12	EPAC1 agonist inconclusive
CN(C)CCCN1c2ccccc2Sc2ccc(Cl)cc21	none
C#C[C@]1(OC(C)=O)CCC2C3CCC4=CC(=O)CCC4C3CC[C@]21C (some centres undefined)	EPAC2 antag 79µM
